SMN2 splice enh – enhancers of SMN2 splice variant expression; HEK293 SMN2-luciferase splicing reporter, luminescence, 30-36 h; Potency, µM (doses to about 46.1 µM), for inactives: at the top dose activity change, positive = activation, most hits filed as activators; 210,000 tested, 2.8% active; note: % of control where 0% means no effect; nearly all actives have a fitted effect of over 55% in size
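HEK293 cells carry an SMN2 […]–luciferase reporter in which exon 7 inclusion puts luciferase in frame. Cells were plated 10-12 h before compound addition, then incubated 30-36 h at 37C. ONE-Glo luminescence was read; sodium butyrate at 4.5 mM final served as control.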
Rab9 prom act – activates the Rab9 promoter; Huh7 Rab9 promoter-luciferase reporter, luminescence, 24 h; Potency, µM (series often up to 9.22 µM), for inactives: top-dose activation, negative = inhibition, most hits filed as activators; 320,000 tested, 2.8% active; AID 485297; note: % of control where 0% means no effect; nearly all actives have a fitted effect of over 60% in size
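Huh7 cells stably carrying a Rab9 promoter-luciferase reporter, 1500 cells per well in OP-MEM I with 10% FBS, treated with compound 24 hours at 37C. Luciferase activity read by luminescence after 10 minutes with Amplite reagent.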
ELG1 genotoxic – genotoxicity induction in ELG1-luciferase HEK293T cells. 330,000 tested, 1.3% active. Potency, µM (doses to about 46 µM), inactives show at the top dose activity change, positive = activation, most hits filed as activators. HEK293T ELG1-luciferase reporter, luminescence, 16 h. AID 504466; note: % of control where 0% means no effect; nearly all actives have a fitted effect of over 60% in size
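HEK293T cells expressing luciferase-tagged ELG1 were exposed to compound or DMSO vehicle for 16 hr at 37 °C and 5% CO2. Luciferase activity was then measured with ONE-Glo after 30 min at room temperature.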
FLuc modulator – counter-screen for miR-21 project: firefly luciferase inhibitors or activators | P08659 | Potency, µM (series often up to 57.5 µM), for the others: at the highest dose activity change, negative = inhibition, most hits filed as inhibitors | AID 588342 | 360,000 tested, 6.9% active | purified FLuc, Km substrates, luminescence inhibition;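 note: plate controls were vehicle for no effect and reference inhibitor for full effect; nearly all actives have a fitted effect of over 55% in size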
Target sequence (P08659 whole entry, looked up): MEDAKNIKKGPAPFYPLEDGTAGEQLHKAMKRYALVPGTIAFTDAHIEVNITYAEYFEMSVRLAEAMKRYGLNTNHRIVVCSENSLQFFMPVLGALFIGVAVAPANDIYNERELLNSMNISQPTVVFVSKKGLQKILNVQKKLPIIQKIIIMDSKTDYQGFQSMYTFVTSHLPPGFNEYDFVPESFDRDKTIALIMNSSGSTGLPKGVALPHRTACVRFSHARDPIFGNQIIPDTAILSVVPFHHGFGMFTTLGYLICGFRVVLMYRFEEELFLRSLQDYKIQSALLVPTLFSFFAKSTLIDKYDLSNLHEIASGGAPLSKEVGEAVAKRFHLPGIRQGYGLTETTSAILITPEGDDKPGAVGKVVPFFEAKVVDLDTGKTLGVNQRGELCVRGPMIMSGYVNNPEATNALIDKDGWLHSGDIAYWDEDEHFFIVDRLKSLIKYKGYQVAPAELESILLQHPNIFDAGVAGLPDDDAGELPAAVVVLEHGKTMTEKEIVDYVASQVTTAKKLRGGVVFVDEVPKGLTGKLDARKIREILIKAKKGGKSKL
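Biochemical qHTS of compounds, final roughly 60 µM downward over six points, against 10 nM purified firefly luciferase using Km concentrations of substrates (10 uM D-luciferin, 10 uM ATP) in Tris acetate pH 7.5 buffer; luminescence output.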
NPC1 promoter act – activates the NPC1 promoter; Huh7 NPC1 promoter luciferase reporter, 24 h; 320,000 tested, 2.4% active; Potency, µM (top dose mostly 9.22 µM), inactives show at the highest dose activation, actives largely listed as activators; note: % of control where 0% means no effect; nearly all actives have a fitted effect of over 60% in size
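Stable NPC1-promoter luciferase Huh7 line; cpd (DMSO) 24 h, 37 °C, 5% CO2; Amplite luciferase reagent 10 min RT; luminescence readout. qHTS format.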
* hit, by the source's call; ? = inconclusive; . = not tested or not shown; [ ] = remark or other dose. A selection: hits, their analogues and other compounds. The true share with any hit is near 7.4%. Calls come from the whole dose curve; as a rule, active = well fitted curve in the direction sought with a large enough effect; inconclusive = small, poorly fitted or top-dose-only effect, or another doubt; inactive = no such curve, though single readings can be large; an effect the other way counts as inactive or inconclusive. Potency is the fitted concentration of half-maximal effect.

SMILES	SMN2 splice enh	Rab9 prom act	ELG1 genotoxic	FLuc modulator	NPC1 promoter act
COc1cc(Nc2ncc3c(n2)CCN(Cc2ccc(OC(C)C)c(OC)c2)C3)cc(OC)c1	.	.	.	-11.1%	.
COc1ccc(/C=C2\N=C(SC)N(c3ccccc3OC)C2=O)cc1	1.26µM*	?	-14.3%	?	-6.2%
Cc1ccc(-c2csc(/C(C#N)=C(\O)CCl)n2)cc1	-4.4%	?	16.5%	10.7µM*	22.7%
Cc1cc(O)ccc1Nc1nc(-c2cccnc2)cs1	.	-0.1%	6.9%	6.01µM*	?
CC(=O)Nc1ccc(-c2cc(N)n(-c3ccccc3)n2)cc1	.	3.16µM*	?	9.53µM*	2.24µM*
Fc1ccc(C2=CC(c3cccs3)n3nnnc3N2)cc1 (stereo unspecified)	.	8.5%	5.1%	-1.5%	-2.2%
CN(C)c1ccc(C(=S)Nc2ccccc2)cc1	25.8%	1µM*	?	1.51µM*	2.82µM*
CC(=O)N1N=C(c2ccc(C)cc2)OC1c1ccc(Br)cc1 (stereo unspecified)	.	9.2%	-3.3%	-3.0%	-0.5%
COC(=O)C1=C(CN2CCc3ccccc32)NC(=O)NC1c1cc(C)ccc1C (stereo unspecified)	4.47µM*	-9.4%	-3.4%	-0.3%	1.6%
CC(C)(C)C1CCc2c(sc3c2C(=O)NC(c2ccco2)N3)C1 (stereo unspecified)	12.6µM*	2.51µM*	13.1%	3.01µM*	?
CC(=O)Nc1ccc(-c2nc3ccccc3c(=O)o2)cc1	.	5.7%	-1.2%	2.69µM*	-0.3%
COc1cccc2sc(Nc3nnc(-c4cccs4)o3)nc12	14.1µM*	1µM*	?	4.78µM*	3.98µM*
COc1cc(/C=N/NC(=O)c2cc(-c3ccccc3)sc2N)cc(OC)c1OC	.	0.1%	-7.8%	4.78µM*	5.9%
CC(C)(CNC(=O)c1sc2cc(Cl)ccc2c1Cl)N1CCOCC1	.	-3.9%	16.4µM*	?	-0.1%
O=C(Cc1ccccc1)Nc1nccs1	.	3.1%	0.5%	-1.5%	0.7%
O=C(NCCSCc1c(F)cccc1Cl)C1CCN(S(=O)(=O)Cc2ccccc2)CC1	.	.	.	-6.0%	.
Cc1cccc(OCCn2nnc3sc4c(c3c2=O)CCCC4)c1	10.2%	.	.	?	.
Cc1ccc(C2=CC(c3cccs3)n3nnnc3N2)cc1 (stereo unspecified)	14.9%	?	3.1%	-26.1%	5.01µM*
CN(/N=C\c1ccccc1O)c1ccc2ccccc2n1	-7.4%[9.22 µM]	.	.	.	.
CC(=O)/C(N=Nc1ccc2c(c1)OCCO2)=C(\C)O	-88.3%	5.3%	?	9.53µM*	11.6%
Cc1ccc2cccc(NC(=O)C(C)(C)Oc3ccc(Br)cc3)c2n1	-12.7%	.	.	-0.4%	.
O=C(c1cc(-c2ccc(Cl)cc2Cl)on1)N1CCN(C(=O)c2ccco2)CC1	-33.4%	3.3%	-0.4%	30.1µM*	2.5%
O=C(OCC(=O)C12CC3CC(CC(C3)C1)C2)c1ccc(O)cc1O	.	17.7%	23.1µM*	19µM*	6.4%
COC(=O)c1ccc(NC(=O)CN2C(=O)CSC2=O)cc1	7.5%	0.7%	0.0%	?	2.1%
O=C(CSc1nnc(SCc2cccc3ccccc23)s1)N/N=C/c1c[nH]c2ccccc12	-26.0%	-1.0%	-6.1%	?	0.0%
SMILES	SMN2 splice enh	Rab9 prom act	ELG1 genotoxic	FLuc modulator	NPC1 promoter act
CC1=NOC(=O)/C1=C\c1ccc(-c2ccc(Br)cc2C(=O)O)o1	.	-3.4%	3.4%	?	0.0%
Nc1c(C(=O)N2CCOCC2)sc2nc3c(cc12)CCC3	11.2µM*	0.891µM*	2.91µM*	7.57µM*	1.26µM*
Cc1cc(C)c2c(=O)n(CC(=O)Nc3ccc(Cl)cc3)sc2n1	.	2.3%	-0.5%	7.57µM*	-1.3%
O=C(CSc1nnc(NC(=O)c2c(F)cccc2F)s1)Nc1ccccc1F	.	23.3%	14.7%	?	4.0%
COc1cccc2sc3ccc(C#CC4(O)CCCCC4)cc3c(=O)c12	.	2.82µM*	?	2.13µM*	1.58µM*
CC(C)(C)c1ccc(C(=O)NCc2nnc(SCC(=O)NCc3ccco3)o2)cc1	.	2.1%	7.1%	19µM*	3.2%
COc1ccc(-n2cc(CNCc3cnc4ccccn34)c(-c3cccc(F)c3)n2)cc1	.	0.8%	-13.9%	8.49µM*	5.2%
O=C(CSc1nnc(CNC(=O)c2c(F)cccc2F)o1)Nc1ccc2c(c1)OCCO2	.	4.0%	3.0%	?	-2.5%
CCSc1nnc(-c2ccc(OC)cc2)o1	11.2µM*	2.82µM*	7.08µM*	7.57µM*	2.82µM*
COc1cccc(N=Nc2c(=O)[nH]n3c(C)cc(C)nc23)c1	23.7%	1.0%	0.2%	-16.9%	-2.3%
Cc1ccc2nsnc2c1NC(=O)c1sc2ccccc2c1Cl	-8.1%	-0.4%	12.1%	0.4%	0.5%
COc1ccccc1NC(=O)c1ccc(C)c(S(=O)(=O)N2CCCCC2)c1	.	-4.4%	-18.3%	?	12.8%
COc1ccc2cc(C(=O)N/N=C/c3cc(OC)c(OC)c(OC)c3)[nH]c2c1	.	-2.0%	-6.4%	6.75µM*	0.6%
COc1ccc(Nc2nc(NCc3ccco3)nc(N/N=C/c3ccc(O)cc3)n2)cc1	.	0.7%	-6.9%	15.1µM*	-1.2%
FC(F)(F)Oc1ccccc1-c1nnc(-c2cccc(C(F)(F)F)c2)o1	.	-4.8%	-1.5%	-2.8%	-0.1%
O=C(Nc1ccc2nsnc2c1)c1ccc2c(c1)OCO2	5.62µM*	0.447µM*	1.16µM*	1.35µM*	0.631µM*
CC(=O)Oc1ccc2c(=O)c(-c3ccccc3)coc2c1	25.1µM*	?	0.0%	13.5µM*	?
CCNC(=O)c1ccccc1-c1nc(-c2ccccc2OC)no1	.	1.3%	-9.9%	?	2.3%
Cc1ccc(C(=O)C(C)OC(=O)C2CCN(c3ccc(C(F)(F)F)cn3)CC2)cc1C (stereo unspecified)	.	0.5%	6.4%	-43.5%	2.9%
N#Cc1ccccc1N=Cc1ccc(Br)cc1	-1.6%	0.3%	3.2%	1.51µM*	-0.2%
Cc1cc(NC(=O)Nc2ccc(Cl)cc2)no1	.	27.1%	11.9%	?	27.1%
c1ccc(CNc2ccc3ccccc3n2)nc1	?	?	?	4.78µM*	2.24µM*
Cn1ncc2c(Nc3cccc(C#N)c3)ncnc21	.	.	.	-2.7%	.
CCCCC(CC)COCCCN (stereo unspecified)	1.2%	.	.	.	.
CC(C)(C)c1ccc(-c2nc3cc(N)ccc3o2)cc1	.	0.631µM*	1.3µM*	0.426µM*	0.316µM*
CC(C)c1nnc(NC(=O)CSc2nnc(NC(=O)c3c(F)cccc3F)s2)s1	28.3%	27.5%	16.1%	8.49µM*	18.4%
O=C(c1cnn(C(=O)c2ccccc2)c1)c1ccccc1O	6.4%	3.4%	-2.8%	-19.9%	0.5%
COc1ccc(-c2nc3ccccc3o2)cc1OC	.	22.4%	?	10.7µM*	?

Screens deposited in PubChem by National Center for Advancing Translational Sciences (NCATS).
